The source of these data is PubChem BioAssay (NCI).

Assay [1] in a line: NCI Yeast Anticancer Drug Screen. Data for the rad50 strain (AID 155).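 Note: 0% = growth of vehicle-only cultures of the same strain.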 Particulars: S. cerevisiae rad50 strain growth inhibition, hits give high values. The gist of the method: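 Yeast carrying a defined DNA repair defect were exposed to test compounds, and growth was compared with vehicle-treated controls to give percent inhibition.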
A short description of assay [2]: NCI Yeast Anticancer Drug Screen. Data for the mec2-1 strain (AID 157). Particulars: S. cerevisiae mec2-1 strain, hits give high values. The gist of the method: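 Test agents were screened against the mec2-1 yeast strain, with defined DNA repair or cell cycle alteration. Growth was scored as inhibition against vehicle-only controls.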
Assay [3] is described as follows: NCI Yeast Anticancer Drug Screen. Data for the sgs1 mgt1 strain (AID 161).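 Note: 0% = growth of cultures given vehicle only.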 The following applies: S. cerevisiae sgs1 mgt1 strain, hits give high values. The gist of the method:
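Mutant yeast exposed to compound; growth scored against vehicle-only wells.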

A short description of assay [4]: NCI Yeast Anticancer Drug Screen. Data for the cln2 rad14 strain (AID 165).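 Note: 0% = growth equal to vehicle treated cultures.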 The following applies: S. cerevisiae cln2 rad14 strain, hits give high values. In outline:
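Growth of compound-exposed yeast (cln2 rad14 genotype) measured and expressed as inhibition relative to vehicle.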

Assay [5] can be described thus: NCI Yeast Anticancer Drug Screen. Data for the bub3 strain (AID 167). Particulars: S. cerevisiae bub3 mutant strain, hits give high values. In outline:
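Compounds were applied to a genetically altered yeast strain carrying a cell-cycle control defect. Growth inhibition was scored against vehicle-treated controls.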

A short description of assay [6]: NCI Yeast Anticancer Drug Screen. Data for the mlh1 rad18 strain (AID 175). Particulars: S. cerevisiae mlh1 rad18 strain growth inhibition, hits give high values. In outline:
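In this whole-cell yeast screen, a strain with altered DNA damage repair is challenged with compound, and its growth is measured against matched vehicle-treated controls.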

Where [7] appears, read: at 5.0 µM (retest, dose inferred, filed as 0.5).
Where [8] appears, read: at 50.0 µM (retest, dose inferred, filed as 5.0).

About 79,000 compounds went through this panel and 15% of them were active in at least one assay; those are over-represented in the sample as a whole. Values without a mark were called inactive. The source made the active and inactive calls. Cut-off read from the data, not from the text of the source: active = growth inhibition above about 70%; inactive = the rest.

Turning to `O=C(CBr)Nc1ccc(Cl)cc1`, the growth inhibition in assay [1] (setting [7]) was 99% (active); in assay [1] (setting [8]), 99% (active); in assay [1] (at 50.0 µM), 98.8% (active); in assay [2] (setting [7]), 99% (active); in assay [2] (setting [8]), 99% (active); in assay [2] (at 50.0 µM), 99.3% (active). For the same molecule, the growth inhibition in assay [3] (setting [7]) is 99% (active); in assay [3] (setting [8]), 99% (active); in assay [3] (at 50.0 µM), 99.6% (active); in assay [4] (setting [7]), 98% (active); in assay [4] (setting [8]) it was 99% (active); in assay [4] (at 50.0 µM), 98.7% (active). For the same molecule, the growth inhibition was 98% (active) in assay [5] (setting [7]); 99% (active) in assay [5] (setting [8]); 99.4% (active) in assay [5] (at 50.0 µM); 98% (active) in assay [6] (setting [7]); 98% (active) in assay [6] (setting [8]); 99.2% (active) in assay [6] (at 50.0 µM).
For the molecule `NC(=O)Nc1ccc([As](Sc2ccccc2C(=O)O)Sc2ccccc2C(=O)O)cc1`, the growth inhibition in assay [1] (setting [7]) was -1%; in assay [1] (setting [8]) it was 14%; in assay [1] (at 50.0 µM) it was 15.9%; in assay [2] (setting [7]), -3%; in assay [2] (setting [8]), -1%; in assay [2] (at 50.0 µM), 4.75%. Also, the growth inhibition is -3% in assay [3] (setting [7]); 10% in assay [3] (setting [8]); 17.3% in assay [3] (at 50.0 µM); -8% in assay [4] (setting [7]); 24% in assay [4] (setting [8]); 28.9% in assay [4] (at 50.0 µM). In addition, the growth inhibition was -8% in assay [5] (setting [7]); 26% in assay [5] (setting [8]); -7.1% in assay [5] (at 50.0 µM); -4% in assay [6] (setting [7]); 8% in assay [6] (setting [8]); 20.1% in assay [6] (at 50.0 µM).
With `COc1cccc(C2N(Cc3ccc(N(CCCl)CCCl)cc3C)CCCN2Cc2ccc(N(CCCl)CCCl)cc2C)c1O`, the growth inhibition in assay [1] (setting [7]) was 7%; in assay [1] (setting [8]) it was 94% (active); in assay [1] (at 50.0 µM), 27.6%; in assay [2] (setting [7]) it was -2%; in assay [2] (setting [8]), 96% (active); in assay [2] (at 50.0 µM) it was 10.2%. Further, the growth inhibition in assay [3] (setting [7]) was -2%; in assay [3] (setting [8]) it was 97% (active); in assay [3] (at 50.0 µM), 64.5%; in assay [4] (setting [7]), -5%; in assay [4] (setting [8]) it was 82% (active); in assay [4] (at 50.0 µM) it was -12.6%. For the same molecule, the growth inhibition in assay [5] (setting [7]) is -6%; in assay [5] (setting [8]), 89% (active); in assay [5] (at 50.0 µM), 0.75%; in assay [6] (setting [7]) it was 8%; in assay [6] (setting [8]), 93% (active); in assay [6] (at 50.0 µM), 40.1%.
Regarding `C[N+](C)(C)CC1Cc2ccccc2C1=O` (stereo not given), the growth inhibition in assay [1] (setting [7]) is 25%; in assay [1] (setting [8]), 98% (active); in assay [1] (at 50.0 µM) it was 90% (active); in assay [2] (setting [7]), 20%; in assay [2] (setting [8]) it was 99% (active); in assay [2] (at 50.0 µM) it was 93.2% (active). The growth inhibition was 14% in assay [3] (setting [7]); 99% (active) in assay [3] (setting [8]); 92% (active) in assay [3] (at 50.0 µM); 10% in assay [4] (setting [7]); 85% (active) in assay [4] (setting [8]); 90.5% (active) in assay [4] (at 50.0 µM). The growth inhibition is 32% in assay [5] (setting [7]); 99% (active) in assay [5] (setting [8]); 91.5% (active) in assay [5] (at 50.0 µM); 26% in assay [6] (setting [7]); 99% (active) in assay [6] (setting [8]); 92.5% (active) in assay [6] (at 50.0 µM).
Regarding `COC(=O)[CH2][Sn]([CH2]C(=O)OC)([c]1ccccc1)[c]1ccccc1`, the growth inhibition in assay [1] (setting [7]) was 80% (active); in assay [1] (setting [8]) it was 97% (active); in assay [1] (at 50.0 µM), 88.3% (active); in assay [2] (setting [7]), 79% (active); in assay [2] (setting [8]) it was 99% (active); in assay [2] (at 50.0 µM), 88.5% (active). In addition, the growth inhibition in assay [3] (setting [7]) was 77% (active); in assay [3] (setting [8]) it was 99% (active); in assay [3] (at 50.0 µM), 86.9% (active); in assay [4] (setting [7]) it was 52%; in assay [4] (setting [8]), 99% (active); in assay [4] (at 50.0 µM), 86.7% (active). Besides, the growth inhibition is 82% (active) in assay [5] (setting [7]); 99% (active) in assay [5] (setting [8]); 84.4% (active) in assay [5] (at 50.0 µM); 86% (active) in assay [6] (setting [7]); 97% (active) in assay [6] (setting [8]); 92% (active) in assay [6] (at 50.0 µM).
Take `[C-]#[O+].[C-]#[O+].[CH3][Sn]([CH3])[c]1ccccc1.[Fe+5].[c-]1[c-][c-][cH-][c-]1`: the growth inhibition in assay [1] (setting [7]) is 7%; in assay [1] (setting [8]), 82% (active); in assay [1] (at 50.0 µM) it was 95.3% (active); in assay [2] (setting [7]), 4%; in assay [2] (setting [8]), 87% (active); in assay [2] (at 50.0 µM), 98% (active). Besides, the growth inhibition in assay [3] (setting [7]) is 9%; in assay [3] (setting [8]) it was 88% (active); in assay [3] (at 50.0 µM) it was 94.7% (active); in assay [4] (setting [7]), -8%; in assay [4] (setting [8]), 85% (active); in assay [4] (at 50.0 µM), 95.3% (active). Besides, the growth inhibition in assay [5] (setting [7]) was -7%; in assay [5] (setting [8]), 90% (active); in assay [5] (at 50.0 µM), 98% (active); in assay [6] (setting [7]) it was 7%; in assay [6] (setting [8]), 90% (active); in assay [6] (at 50.0 µM) it was 94% (active).
Take `CC(=O)O[C@H]1C(=O)O[C@@H]2C[C@H]3C(C)=CC(=O)[C@@H](O)[C@]3(C)[C@H]3[C@@]4(O)OC[C@]32[C@@H]1[C@@H](C)[C@H]4O`: the growth inhibition is 21% in assay [1] (setting [7]); 86% (active) in assay [1] (setting [8]); 81% (active) in assay [1] (at 50.0 µM); 31% in assay [2] (setting [7]); 78% (active) in assay [2] (setting [8]); 51.2% in assay [2] (at 50.0 µM). Moreover, the growth inhibition in assay [3] (setting [7]) was 17%; in assay [3] (setting [8]), 82% (active); in assay [3] (at 50.0 µM) it was 59.6%; in assay [4] (setting [7]) it was 36%; in assay [4] (setting [8]) it was 90% (active); in assay [4] (at 50.0 µM), 74.2% (active). The growth inhibition in assay [5] (setting [7]) was 1%; in assay [5] (setting [8]) it was 74% (active); in assay [5] (at 50.0 µM), 60.4%; in assay [6] (setting [7]), 20%; in assay [6] (setting [8]), 93% (active); in assay [6] (at 50.0 µM), 83.9% (active).
For the molecule `O=[As](O)(O)c1ccc(Cc2ccc([As](=O)(O)O)cc2)cc1`, the growth inhibition is 82% (active) in assay [1] (setting [7]); 100% (active) in assay [1] (setting [8]); 99.2% (active) in assay [1] (at 50.0 µM); 62% in assay [2] (setting [7]); 100% (active) in assay [2] (setting [8]); 99.5% (active) in assay [2] (at 50.0 µM). For the same molecule, the growth inhibition in assay [3] (setting [7]) was 26%; in assay [3] (setting [8]), 99% (active); in assay [3] (at 50.0 µM), 99% (active); in assay [4] (setting [7]), 59%; in assay [4] (setting [8]), 99% (active); in assay [4] (at 50.0 µM), 98.5% (active). Moreover, the growth inhibition is 66% in assay [5] (setting [7]); 100% (active) in assay [5] (setting [8]); 99.1% (active) in assay [5] (at 50.0 µM); 78% (active) in assay [6] (setting [7]); 99% (active) in assay [6] (setting [8]); 99.2% (active) in assay [6] (at 50.0 µM).
Take `C1=C[N-]c2c3c(ccc2=C1)=CC=C[N-]3.C1=C[N-]c2c3c(ccc2=C1)=CC=C[N-]3.F[P-](F)(F)(F)(F)F.[Cu+2]`: the growth inhibition in assay [1] (setting [7]) is 56%; in assay [1] (setting [8]), 98% (active); in assay [1] (at 50.0 µM), 99.3% (active); in assay [2] (setting [7]), 52%; in assay [2] (setting [8]), 99% (active); in assay [2] (at 50.0 µM), 99.5% (active). Moreover, the growth inhibition was 47% in assay [3] (setting [7]); 99% (active) in assay [3] (setting [8]); 99.5% (active) in assay [3] (at 50.0 µM); 51% in assay [4] (setting [7]); 98% (active) in assay [4] (setting [8]); 98.8% (active) in assay [4] (at 50.0 µM). In addition, the growth inhibition in assay [5] (setting [7]) was 48%; in assay [5] (setting [8]) it was 99% (active); in assay [5] (at 50.0 µM), 99.2% (active); in assay [6] (setting [7]) it was 53%; in assay [6] (setting [8]) it was 99% (active); in assay [6] (at 50.0 µM), 99.1% (active).
For `CC1(C)CC2(c3ccccc3)CC(c3ccccc3)C1C(C(=O)O)C2C(=O)O` (stereo not given), the growth inhibition is 28% in assay [1] (setting [7]); 99% (active) in assay [1] (setting [8]); 99.2% (active) in assay [1] (at 50.0 µM); 27% in assay [2] (setting [7]); 99% (active) in assay [2] (setting [8]); 99.3% (active) in assay [2] (at 50.0 µM). In addition, the growth inhibition was 10% in assay [3] (setting [7]); 99% (active) in assay [3] (setting [8]); 99.2% (active) in assay [3] (at 50.0 µM); 7% in assay [4] (setting [7]); 99% (active) in assay [4] (setting [8]); 98.8% (active) in assay [4] (at 50.0 µM). The growth inhibition is 35% in assay [5] (setting [7]); 96% (active) in assay [5] (setting [8]); 98.5% (active) in assay [5] (at 50.0 µM); 17% in assay [6] (setting [7]); 99% (active) in assay [6] (setting [8]); 99.2% (active) in assay [6] (at 50.0 µM).
